Results on 24 compounds are retold here after PubChem BioAssay (EPA / NIEHS).

Inconclusive results are not listed. Calls of active or inactive are those of the source. The calls were made as follows: active = hit-call score of the fitted dose curve at least 0.9, where 1 is the maximum; inconclusive = response in the unintended direction; inactive = score below 0.9.

Tested on in one experiment: not listed separately
Kind of experiment: CCTE_Deisenroth_AIME_384WELL_CTox_Active: Cytotoxicity Assessment (CTOX) in CCTE's 384-well Estrogen Receptor Transactivation Assay with AIME metabolic competence (metabolism positive), Deisenroth Lab (AID 2284037).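 Also: chemicals first conditioned 2 h by alginate-bound induced rat liver S9 before cells; activity means signal loss indicating cell death.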 The method in brief: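 Chemicals pre-incubated 2 hours with alginate-immobilised phenobarbital/beta-naphthoflavone-induced male Sprague Dawley rat liver S9, then conditioned medium applied 24 hour to VM7Luc4E2 cells. Viability by fluorogenic protease substrate; 10-point series 0.002 - 200 uM.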
On to `O=C(CC(=O)c1ccccc1)c1ccccc1`, for which the call was inactive.

Consider `CCCCCCCCCCCCCCN(CCO)CCO`, for which the result was inactive.

As to `Oc1ccc2cc(SSc3ccc4cc(O)ccc4c3)ccc2c1`, the outcome was inactive.

Consider `CCCCCCCCC=CCCCCCCCC1=NCCN1CCO`, for which the outcome was inactive.

As for `O=C1OC(=O)c2c(Cl)c(Cl)c(Cl)c(Cl)c21`, the compound was called inactive.

As for `CCCCCCC(C)(C)S`, the call was inactive.

Regarding `CCCCC(CC)COC(=O)c1ccc(O)cc1` (centres undefined), the compound was classed as inactive.

Tested on in the next experiment: not listed separately
Nature of the experiment: CCTE_Deisenroth_AIME_384WELL_CTox_Inactive: Cytotoxicity Assessment (CTOX) in CCTE's 384-well Estrogen Receptor Transactivation Assay without AIME metabolic competence (metabolism negative), Deisenroth Lab (AID 2284039).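 Also: cell viability via live-cell protease substrate cleaved to fluorescent probe; cells exposed 24 h to medium preincubated 2 h with alginate-water beads without S9; loss of fluorescence signal means loss of viability.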 The method in brief: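 Fluorescence from a live-cell protease substrate, read after 24 h in VM7Luc4E2 cells, indicated viability. Test medium came from a 2 h AIME step without hepatic S9 (alginate-water microspheres); concentrations spanned 0.002 - 200 uM, single technical replicate per run.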
Consider `O=C(CC(=O)c1ccccc1)c1ccccc1`, for which the compound was classed as inactive.

For `C=C(C)[C@@H]1CC=C(C)C(=O)C1`, the call was inactive.

On to `CN1C(=O)c2ccccc2C1=O`, for which the result was inactive.

Consider `Oc1ccc2cc(SSc3ccc4cc(O)ccc4c3)ccc2c1`, for which the result was inactive.

In the case of `CCCCCCCCC=CCCCCCCCC1=NCCN1CCO`, the compound was called inactive.

Turning to `Nc1ccccc1[N+](=O)[O-]`, the call was inactive.

For the compound `O=C1OC(=O)c2c(Cl)c(Cl)c(Cl)c(Cl)c21`, the outcome was inactive.

Consider `O=C(O)c1ccc(O)cc1`, for which the compound was called inactive.

On to `CCCCCCC(C)(C)S`, for which the outcome was inactive.

As usually defined, the AC50 is the midpoint of the concentration-response curve, whichever way the signal moves. `CCCCC(CC)COC(=O)c1ccc(O)cc1` (centres undefined): the half-maximal activity concentration (AC50) is 61.6 µM (active).

For the compound `CCOC(=O)C1OC1c1ccccc1` (centres undefined), the call was inactive.

For another experiment, the system named is DIO2 (gene 1734). Nature of the experiment: CCTE_GLTED_hDIO2: CCTE's human Deiodinase 2 (DIO2) Inhibition Assay, Great Lakes Toxicology and Ecology Division (GLTED) Lab (AID 2284050). In a few lines:
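Triplicate cell-free incubations (3 h) of human DIO2 with chemical preceded colorimetric Sandell-Kolthoff quantitation of liberated iodide; DMSO served as negative control for curve fitting.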
In the case of `CCOC(=O)[C@@H](C)Oc1ccc(Oc2nc3ccc(Cl)cc3o2)cc1`, the AC50 was 23.5 µM (active).

As to `CCCCCCCCCCCCCCN(CCO)CCO`, the concentration at half-maximal activity (AC50) is 39.9 µM (active).

Turning to `CCc1cc(Cc2cc(CC)cc(C(C)(C)C)c2O)c(O)c(C(C)(C)C)c1`, the AC50 was 83.3 µM (active).

For the compound `CCOc1ccc(N=Nc2ccc(C=Cc3ccc(N=Nc4ccc(OCC)cc4)cc3S(=O)(=O)O)c(S(=O)(=O)O)c2)cc1`, the AC50 was 43.9 µM (active).

Regarding `CCCCCCCCCCCCCC(=O)OCC(O)CO` (centres undefined), the AC50 was 100 µM (active).

Consider `C=C1CC[C@H](O)C/C1=C/C=C1\CCC[C@]2(C)[C@@H]([C@H](C)/C=C/[C@H](C)C(C)C)CC[C@@H]12`, for which the AC50 is 19.8 µM (active).

For the compound `Cc1cc(S(=O)(=O)O)ccc1N=Nc1c(O)ccc2ccccc12`, the outcome was inactive.

For the compound `CCCCCCCCCCCCN1CCCCCC1=O`, the half-maximal activity concentration (AC50) is 116 µM (active).

As for `O=CCc1ccccc1`, the compound was called inactive.

Regarding `CC(C)CCCCCCCCCCCCCCC(=O)O`, the AC50 was 100 µM (active).

In the case of `C=C(C)C(=O)OCCOC1CC2CC1C1C=CCC21` (centres undefined), the half-maximal activity concentration (AC50) is 13 µM (active).

For the compound `Oc1ccc2cc(SSc3ccc4cc(O)ccc4c3)ccc2c1`, the half-maximal activity concentration (AC50) is 22.2 µM (active).

Turning to `CCCCCCCCC=CCCCCCCCC1=NCCN1CCO`, the AC50 is 60.9 µM (active).

For `CCCCC(CC)COC(=O)c1ccc(O)cc1` (centres undefined), the AC50 is 82.5 µM (active).

For the compound `COc1ccc(N=Nc2cc(C)c(N=Nc3ccc(S(=O)(=O)O)cc3)cc2OC)cc1`, the AC50 was 100 µM (active).

`CCCCCC(C=O)=Cc1ccccc1`: the concentration at half-maximal activity (AC50) is 62.6 µM (active).
